# Screening data from PubChem BioAssay.
# A selection: hits, their analogues and other compounds. The true share with any hit is near 7.1%.
# MCF10A rerep – inducers of DNA re-replication in MCF 10A breast cells | 350,000 tested, 2.9% active | AID 624296 | MCF 10A DNA re-replication, Hoechst nuclear intensity, 48 h | Potency, µM (titrated, usually from 46.1 µM), inactives show at the top dose activity, positive = re-replication, hits mostly activators; further: % of control where 0% means no effect; nearly all actives have a fitted effect of over 50% in size
# ELG1 repair inh – blocks ELG1-dependent DNA repair in HEK293T cells; 330,000 tested, 2.3% active; HEK293T ELG1-luciferase reporter, luminescence, 16 h; DNA damage induced by 5-fluorouridine; Potency, µM (highest dose often 46.1 µM), for inactives: top-dose activity change, negative = inhibition, actives largely listed as inhibitors; AID 504467; further: on the % scale 0 is the no-effect control and ±100 the full control effect; nearly all actives have a fitted effect of over 55% in size
#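 Step one: seed 2,000 cells per well. Step two: pin-transfer compound or DMSO alongside 5-fluorouridine. Step three: incubate 16 hr, 37 °C, 5% CO2. Step four: add ONE-Glo, wait 30 min, read luminescence.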
# p53 reactivation – mutant p53 re-activation in reporter cells; H1299 p53-A138V BP100-luciferase reporter, luminescence, 24 h; 320,000 tested, 0.063% active; Potency, µM (series often up to 92.2 µM), for inactives: at the top dose activity change, positive = activation, most hits filed as activators; AID 504706; further: % of control where 0% means no effect; nearly all actives have a fitted effect of over 45% in size
#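 H1299 (p53-null), stable ts p53-A138V + BP100-Luc; 1000 cells/well, Opti-MEM/10% FBS; cpd 4 pt, 1:5; 24 h, 37 deg C, 5% CO2; detection reagent 10 min RT; luminescence.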
# AT treatment – potential ataxia-telangiectasia treatments restoring KAP-1 phosphorylation. F2112 A-T fibroblasts, KAP-1 phosphorylation AlphaLISA; neocarzinostatin DNA damage 30 min before lysis. Potency, µM (highest dose often 57.5 µM), for inactives: at the top dose activation, actives largely listed as activators. 320,000 tested, 0.19% active. AID 485349; further: % of control where 0% means no effect; nearly all actives have a fitted effect of over 45% in size
#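 ATM-like activity read as KAP-1 phosphorylation via AlphaLISA donor/acceptor antibody pairs after lysis and 6 hr at 25C. Cells were ATM-null patient fibroblasts (F2112, hTERT), dosed 60 min, then exposed to the DSB inducer NCS for 30 min.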
# SW480 rereplic – DNA re-replication induction in SW480 cells | Potency, µM (doses to about 46.1 µM), inactives show top-dose re-replication activation, most hits filed as activators | AID 624297 | SW480 DNA re-replication, Hoechst DNA content imaging, 48 h | 340,000 tested, 1.8% active; further: % of control where 0% means no effect; nearly all actives have a fitted effect of over 55% in size
#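 Per well, 250 cells were exposed to pinned compound for 48 hr. Nuclear DNA was visualised with Hoechst (40 min, 37 C) and total object intensity recorded by fluorescence scanning.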
# ELG1 genotoxic – induces genotoxicity in HEK293T cells with luciferase-tagged ELG1 | HEK293T ELG1-luciferase reporter, luminescence, 16 h | Potency, µM (highest dose often 46 µM), inactives show at the highest dose activity change, positive = activation, most hits filed as activators | AID 504466 | 330,000 tested, 1.3% active; further: % of control where 0% means no effect; nearly all actives have a fitted effect of over 60% in size
#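 Quantitative HTS format in 1536-well plates. HEK293T ELG1-luciferase reporter cells receive test compound and are incubated 16 hr at 37 °C, 5% CO2; ONE-Glo added, 30 min room temperature, then luminescence read.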
# An asterisk follows results filed as active; ? = inconclusive; nt = no result shown; [ ] = dose if it differs, or a comment. The call rests on the fitted dose curve; in most records, active means well fitted curve in the direction sought with a large enough effect; inconclusive means small, poorly fitted or top-dose-only effect, or another doubt; inactive means no such curve, though single readings can be large; an effect the other way counts as inactive or inconclusive. Potency means the concentration at half of the fitted maximal effect.
SMILES,MCF10A rerep,ELG1 repair inh,p53 reactivation,AT treatment,SW480 rereplic,ELG1 genotoxic
COCC(=O)N(C)c1nnc(-c2ccc([N+](=O)[O-])cc2)s1,?,18%,6%,2%,-1%,3%
CC(Sc1nnc(C2CC2)n1C1CC1)C(=O)NC1(C#N)CCCCC1 (stereo not given),-2%,?,-5%,-3%,-6%,0%
CCS(=O)(=O)c1ccc(-c2csc(-c3ccc(Cl)cc3)n2)c(Cl)c1Cl,?,18%,4%,-2%,-5%,18µM*
COc1cccc(C2c3cc4c(cc3OC(NNC(N)=O)C2C)OCO4)c1O (stereo not given),3.3µM*,nt,nt,nt,8.2µM*,nt
Cc1noc(C)c1C(=O)N1CCCC(C(=O)c2cccc(C(F)(F)F)c2)C1 (stereo not given),-2%,4%,-3%,-3%,5.8µM*,-4%
Cc1ccc(N(C)S(=O)(=O)c2cccc(C(=O)Nc3nc4ccccc4[nH]3)c2)cc1,?,23µM*,20%,10%,?,-5%
CC[C@](C)(CN(C)C)OC(=O)c1ccccc1,6%[20.6 µM],nt,nt,nt,0%[20.6 µM],nt
O=C(c1ccc(Cl)cc1)C1CCN(C(=S)Nc2ccccc2)CC1,-4%,nt,nt,nt,3%,nt
Cc1ncc([N+](=O)[O-])n1CC(=O)Nc1cc(Cl)ccc1Cl,2%,1%,-9%,11%,1%,-4%
Cc1cccc(CSC2=NCCN2C(=O)c2ccc(S(=O)(=O)N(C)C)cc2)c1,3%,?,-1%,1%,29µM*,-7%
COc1ccc(NC(=O)c2c(F)cccc2Cl)cc1S(=O)(=O)N1CCOCC1,1%,-16%,-1%,17%,-1%,-2%
COc1cc(NC(=O)c2cc3nc(-c4ccccc4)cc(-c4ccccc4)n3n2)cc(OC)c1OC,29%,10µM*,-8%,3%,21%,-6%
CCOC(=O)c1nn(-c2ccc3c(c2)OCCO3)cc1O,2%,?,-4%,-2%,-4%,8.2µM*
Oc1ccc(COc2cccc3ccccc23)c2cccnc12,nt,nt,nt,10%,nt,nt
COc1ccc(CNC(=O)COC(=O)c2ccc(F)c(S(=O)(=O)N3CCCCC3)c2)cc1OC,1%,2%,0%,-1%,1%,-3%
COc1ccc(S(=O)(=O)Nc2ccccc2C(=O)N2CCOCC2)cc1C,4%,18%,-2%,2%,-10%,-3%
O=Cc1ccc(OCc2ccc3c(c2)OCO3)cc1,0%,?,nt,3%,11%,18µM*
Cc1nn(C(C)C(=O)N/N=C/c2ccc(N(C)C)cc2)c(C)c1[N+](=O)[O-] (stereo not given),0%,10%,-1%,9%,-1%,1%
Cc1c2ccccc2nc2c(F)c(NCCO)c(F)c(F)c12,?,?,?,17%,?,?
O=C(Nc1ccccc1)N1CCN(Cc2ccc(Cl)cc2)CC1,-7%,-28%,10%,0%,?,-7%
CN(C)c1ccc(/C=N/NC(=O)c2ccccc2Cl)cc1,21µM*,?,?,-5%,2.6µM*,?
COc1ccc(N/C(N)=N/c2nc(C)cc(=O)[nH]2)cc1,1%,16%,3%,3%,-3%,5%
COCCCn1c(SCCc2ccccc2)nc2cc(OC)c(OC)cc2c1=N,7.3µM*,?,-7%,3%,-14%,-2%
Cn1c(=O)n(C)c2cc(NC(=O)c3cc4ccccc4o3)ccc21,14%,?,3%,-7%,-4%,16µM*
COc1ccc(-n2c(C)c(C)c3c(NCCCN(C)C)ncnc32)cc1,?,-6%,-3%,-18%,20%,1%
SMILES,MCF10A rerep,ELG1 repair inh,p53 reactivation,AT treatment,SW480 rereplic,ELG1 genotoxic
CCOc1cc2nc(-c3ccc(OC)c(OC)c3)nc(N3CC(C)OC(C)C3)c2cc1OC (stereo not given),nt,?,-16%,-3%,nt,-4%
Cc1ccc(C(NC(=O)Nc2ccccn2)C(Cl)(Cl)Cl)cc1F (stereo not given),16%,1%,8%,-13%,-31%,0%
O=C1CN(C(=O)c2ccc(Br)o2)C(c2ccccc2)c2cc(Cl)ccc2N1 (stereo not given),4%,21µM*,-16%,0%,-2%,-9%
CN(CC(=O)Nc1cccc(F)c1)C(=O)c1ccc2c(c1)CC(c1ccccc1)OC2=O (stereo not given),18µM*,?,0%,-1%,18µM*,-2%
CCOC(=O)c1c(NC(=O)c2c(C(=O)O)cccc2[N+](=O)[O-])sc2c1CCCC2,16%,-9%,-4%,-17%,-1%,-2%
Cc1ccc2oc(-c3ccc(C)c(NC(=S)NC(=O)c4cccs4)c3)nc2c1,10µM*,?,nt,1%,-6%,8.2µM*
COc1cc(NC(=O)CCC(=O)OCCCC(F)(F)C(F)(F)F)nc(OC)n1,?,-1%,-2%,4%,1%,-3%
O=C(O)Cn1cc(C(=S)N2CCCCC2)c2ccccc21,0.58µM*,0%,6%,-1%,-12%,0%
CSCC[C@H](NC(=O)C1CCC(CNC(=O)[C@@H]2CCCN2C(=O)OC(C)(C)C)CC1)C(=O)O (stereo not given in full),-1%,22%,-4%,0%,-2%,5%
Cc1cccc(N2CCN(C(=O)C3CCN(S(=O)(=O)c4cccc5cccnc45)CC3)CC2C)c1 (stereo not given),-1%,18µM*,-2%,2%,15%,-11%
O=C(NCCN1C(=O)S/C(=C\c2ccccc2Cl)C1=O)C1=COCCO1,7.3µM*,23%,21%,3%,?,11%
CCN(Cc1ccccc1)S(=O)(=O)c1cn(C)cn1,-2%,?,-8%,-3%,-35%,2%
Cc1noc(C)c1COc1ccc(C(=O)NCC(c2c(F)cccc2Cl)N(C)C)cc1 (stereo not given),4%,?,-11%,-1%,-10%,9%
O=S(=O)(NC1CC1)c1ccc(S(=O)(=O)N2CCN3CCCC3C2)cc1 (stereo not given),-8%,-5%,-3%,3%,0%,1%
CCCCn1c(-c2cccc(Br)c2)nc2cc3[nH]c(=O)c(C(C)C)nc3cc21,18µM*,?,nt,-1%,?,-7%
CC(=O)c1cccc(NC(=O)N2CCCC2C(=O)Nc2cccc(C)c2)c1 (stereo not given),0%,-1%,-3%,0%,-7%,0%
O=C(Nc1cccc(NC(=O)c2cncc(Br)c2)c1)c1cncc(Br)c1,3%,21µM*,9%,4%,-2%,-10%
